Rows were chosen to be rich in hits. Some 1.7% of all compounds tested hit in one or more screens of this group.
3CLpro inhibitor – SARS-CoV 3CLpro protease inhibition. P0C6X7. recombinant SARS-CoV 3CLpro, quenched FRET peptide cleavage. inhibition, % at 6 µM. 0.14% of 290,000 active. AID 1706; in the data active = inhibition above about 12%
MazEF act – increases E. coli MazEF RNase cleavage of RNA | FAM/BHQ RNA-DNA oligo cleavage fluorescence, 5 h | activation, % at 20 µM | 0.32% of 350,000 active | AID 504720; in the data active = activation above about 50%
Target sequence (P0AE70 whole entry, looked up): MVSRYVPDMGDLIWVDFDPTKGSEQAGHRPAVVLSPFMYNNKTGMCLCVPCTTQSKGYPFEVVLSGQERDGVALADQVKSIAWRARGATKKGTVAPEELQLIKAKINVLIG
PfHsp40 rescue – compounds rescuing yeast from Plasmodium falciparum HSP40 toxicity | S. cerevisiae expressing PfHsp40, growth rescue, ATP luminescence | 0.68% of 340,000 active | growth rescue, % at 12.5 µM; in the data active = growth rescue above about 28%, passing the limit was not always enough;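 note: yeast W303a lacking pdr1 and pdr3 grown in galactose medium; growth measured after three days at 30 °C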
VHR inh abs – DUSP3 (human) phosphatase inhibition. AID 1654. recombinant VHR phosphatase, pNPP absorbance. 0.52% of 290,000 active. inhibition, % at 13.3 µM; in the data active = inhibition above about 50%
Target sequence (P51452 whole entry, looked up): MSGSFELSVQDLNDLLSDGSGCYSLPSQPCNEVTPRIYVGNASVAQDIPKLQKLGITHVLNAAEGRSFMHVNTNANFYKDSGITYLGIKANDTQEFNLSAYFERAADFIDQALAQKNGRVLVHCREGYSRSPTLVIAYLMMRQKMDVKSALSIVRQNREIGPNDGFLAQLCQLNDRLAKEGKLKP
BH1578 lux ind – inducers of Vibrio cholerae quorum light production without autoinducers; AID 588436; V. cholerae BH1578 lux reporter, luminescence, 6 h; activation, % at 18.7 µM; 0.16% of 350,000 active; in the data active = activation mostly above about 9.7%, no sharp cut-off
BJeLR viability – kills HRASV12-expressing BJeLR cells | inhibition, % (no concentration beside the values) | 0.17% of 300,000 active | BJeLR (HRASV12) viability, CellTiter-Glo ATP luminescence, 48 h; in the data active = inhibition above about 50%
Numbers stand for hits; 0 = inactive; - = not tested or not shown; + = active, no number.

SMILES	3CLpro inhibitor	MazEF act	PfHsp40 rescue	VHR inh abs	BH1578 lux ind	BJeLR viability
O=C(Cn1ccccc1=S)c1ccc(Cl)c(Cl)c1	-	0	-	-	0	0
COc1ccc2c(c1)c1nc3ccccc3nc1n2CCCN1C(=O)c2ccccc2C1=O	0	698	0	0	0	0
COc1cccc(-c2nc(CS(=O)(=O)CC(=O)NCCCN3C(C)CCCC3C)c(C)o2)c1 (configuration not stated)	0	0	0	57	0	0
CC(CN1CCN(C)CC1)OC(=O)c1cccc(Cl)c1 (configuration not stated)	0	0	0	0	0	0
Nc1c(C2CCCCC2)c(=O)on1C(=O)c1ccccc1	-	0	0	-	0	-
Cc1ccnc(SCC(=O)N2CCN(c3ccccc3)CC2)n1	0	0	0	0	0	0
Cc1onc(-c2ccccc2)c1C(=O)NC(=S)NNC(=O)c1ccco1	0	0	50.4	0	0	0
O=C1[C@H]2[C@@H](c3ccc(C(F)(F)F)cc3)N[C@]3(CCCN(Cc4ccco4)C3=O)[C@H]2C(=O)N1Cc1ccccc1	-	0	-	-	0	-
COc1ccc(S(=O)(=O)N2CCN(Cc3ccc(Cl)cc3)CC2)cc1	0	0	0	0	0	0
COc1ccc(C(=O)NC2CCCN(Cc3ccc(Cl)cc3)C2)c(OC)c1 (configuration not stated)	0	0	0	0	0	0
CC(NS(=O)(=O)c1ccccc1)C(=O)Nc1nccs1 (configuration not stated)	0	0	0	-	-	0
O=c1c2cc(Cl)ccc2nc(-c2ccc([N+](=O)[O-])cc2)n1O	0	0	179	0	0	0
COc1ccc(C#Cc2c(-c3ccccc3)n(-c3ccccc3)c3ccc(CO)cc23)cc1	-	0	65	-	0	-
CCN(CC)CCCNC(=O)c1cc(-c2ccccc2)c(N2CCCCC2)s1	0	0	0	0	0	51
CCCCNC(=O)NNC(=O)COc1cc(C)cc(C)c1	0	0	0	0	0	0
CCOC(=O)c1ccc(S(=O)(=O)N2CC(=O)Nc3ccccc32)cc1	0	0	0	0	0	0
Cc1onc(-c2ccccc2)c1C(=O)NNC(=S)NC(=O)c1ccc2c(c1)OCO2	0	0	48.5	0	0	0
COc1ccc(C(=O)N2CCc3cc(OC)c(OC)cc3C2)cc1OC	0	0	0	0	0	0
Cc1ccc(CN2CCC(CNC(=O)Nc3ccccc3F)CC2)cc1	0	0	55	0	0	0
CC(=O)Nc1cccc(-c2ccnc3c2CC(C(=O)Nc2cccc(Oc4ccccc4)c2)O3)c1 (configuration not stated)	-	-	-	-	0	-
CCn1c(CC(=O)Nc2ccc(F)cc2)nnc1SCC(=O)Nc1nncs1	0	0	0	0	0	0
CSc1ncccc1C(=O)OCC(=O)Nc1cccc(S(=O)(=O)N2CCOCC2)c1	-	0	0	-	0	-
COC(=O)c1c(C)[nH]c(C(=O)OCc2csc(CC(=O)Nc3ccccc3C)n2)c1C	-	0	0	-	0	-
Cc1ccc(C(C[N+](=O)[O-])c2c(N)n(C)c(=O)n(C)c2=O)cc1 (configuration not stated)	0	0	364	0	0	0
C[C@@H]1[C@H](O)C[C@@]23COC(=O)C2=CCC[C@@H]3[C@@]1(C)CC/C(=C/CO)CO	-	0	0	-	0	-
SMILES	3CLpro inhibitor	MazEF act	PfHsp40 rescue	VHR inh abs	BH1578 lux ind	BJeLR viability
COc1ccc(OCC(=O)NNC(=S)NC(=O)C2CC2)cc1	0	0	0	0	0	0
O=C(NCc1ccco1)c1cc2n(n1)C(C(F)(F)F)CC(c1ccc(Br)cc1)N2 (configuration not stated)	0	0	0	0	0	0
COc1ccc(C(=O)c2c(C(F)(F)F)oc3c2C(=O)c2ccccc2C3=O)cc1OC	0	0	60	0	0	0
CN1C2CCC1/C(=C/c1cccn1C)C(=O)/C2=C\c1cccn1C	0	+	0	0	0	0
CN1CCC(N(C)C(=O)c2ccc(Cl)c(S(=O)(=O)Nc3cc(Cl)ccc3Cl)c2)CC1	-	0	0	-	0	-
COc1cc(CN2CCCCCC2)cc(Br)c1O	0	0	0	55.0	0	0
Cc1nnc(NC(=O)CSc2nnc3c(n2)[nH]c2ccc(Br)cc23)s1	0	0	0	59.7	0	0
Cn1c(N/N=C/c2c[nH]c3ccccc23)nc2ccccc21	0	0	0	0	0	0
C=C(C)COc1ccc(-c2[nH]ncc2-c2ccc(Br)cc2)c(O)c1	0	0	308.9	0	0	0
CN(C(=O)c1ccc(NC(=O)Cc2ccc(NC(=O)C3CCCN(C(=O)C4CC4)C3)cc2)cc1)C1CCCC1 (configuration not stated)	-	0	0	-	0	-
Cc1ccc2c(c1)=N/C(=N\c1[nH]c(O)c3ccccc13)N=2	-	58	-	-	0	-
CN(N=Nc1cccc([N+](=O)[O-])c1)c1ccccc1	0	0	0	0	0	0
CN(C)C(=O)Cn1cc(S(=O)(=O)Cc2ccccc2)c2ccccc21	0	0	0	59	0	0
Oc1c(Cl)c(Cl)c(Cl)c(Cl)c1Cl	-	0	298	-	0	0
Cc1c(Cc2ccccc2)c(=O)oc2cc(OC(=O)c3ccccc3)ccc12	0	0	0	0	0	0
C/C=C/c1ccc(OCCOc2cc(C=O)ccc2OC)c(OC)c1	0	0	39.3	0	0	0
COCCNc1nc2c(c(=O)n(Cc3cccc(Cl)c3)c(=O)n2C)n1C	0	0	0	-	0	0
Cc1[nH]n(-c2ccccc2)c(=O)c1C=Nc1ccc2[nH]c(=O)[nH]c2c1	0	90	0	0	0	0
Cn1c(=O)c(C(=O)c2ccccc2)nc2ccccc21	0	0	0	51.9	0	0
Cc1ccc(N(C(=O)CNC(=O)c2ccco2)C(C(=O)NC2CCCCC2)c2cccnc2)cc1C (configuration not stated)	0	0	0	0	0	0
Cc1ccc([C@@H]2CC=C(C(=O)O)[C@H](c3ccc(Br)cc3)N2S(=O)(=O)c2ccccc2C)cc1	-	0	318	-	0	-
Fc1cccc(NCc2cn3ccccc3n2)c1	0	0	0	0	0	0
CC(C)OC(=O)c1c2c(n3ccccc13)C(=O)c1ccccc1C2=O	0	175	0	0	0	0
C/C(=N\NC(=O)COc1ccccc1-c1ccccc1)c1ccccn1	0	0	617.9	0	0	0
O=C(O)c1nc(NCCc2ccccc2)ncc1Cl	0	0	0	0	0	0
SMILES	3CLpro inhibitor	MazEF act	PfHsp40 rescue	VHR inh abs	BH1578 lux ind	BJeLR viability
O=C(Nc1ccc(Oc2ccccc2)cc1)c1csc([C@@H]2C[C@H](O)[C@@H](CO)O2)n1	-	-	-	-	0	-
COC(=O)c1ccc(/C=N\N2CCN(c3ccccc3)CC2)cc1	0	0	0	51	0	0
O=C(Cc1ccc(Cl)cc1)NCC(=O)N1CCN(Cc2ccccc2)CC1	0	0	0	0	0	0
O=C(N/N=C/c1cccs1)c1cc(-c2ccncc2)nc2ccccc12	0	0	0	0	0	56
C=CCn1c(COc2ccccc2)nnc1SCC(=O)N/N=C/c1cc(Cl)ccc1O	0	0	44	0	0	0
COc1ccccc1/C=C/C(=O)NCC(=O)n1nc(C)cc1C	0	0	0	0	0	0
Cc1c(C(=O)NCCSCc2cccc(C(F)(F)F)c2)cnn1-c1ccc(F)cc1	0	0	101	0	0	0
O=C(CCn1c2c(c3ccccc31)CCCC2)NNC(=O)c1ccc(Cl)c([N+](=O)[O-])c1	0	0	0	51.9	0	0
COc1cccc(CN(C)C(=O)c2ccc(COc3ccc(Cl)cc3)cc2)c1OC	0	0	0	58.5	0	0

Source: PubChem BioAssay (several laboratories)
